The values that follow come from PubChem BioAssay AID2315 (National Center for Advancing Translational Sciences (NCATS), 2010).

Molecules are shown by their SMILES. The campaign covered roughly 290,000 compounds. About 27,000 (9.3%) were called active. What follows is part of a selection rich in actives, with near analogues and random picks from the rest. Unmarked numbers belong to inactive results. Rule as the data show it: active = inhibition mostly above about 28% (no sharp cut-off); inactive = mostly below about 43%.

A short description of the experiment: A qHTS for Small Molecule Inhibitors of Shiga Toxin. Also: 0% is about no effect. As to conditions: Vero cells, Shiga toxin protein synthesis inhibition reporter; at 38.7 µM, stronger effect = higher value. A general note: qHTS replaces the single test concentration by a dilution series.
For the molecule `CC1CCC(NC(=O)CN(C)S(=O)(=O)c2ccc3c(c2)c(=O)n(C)c(=O)n3C)CC1` (centres undefined), the inhibition is -2.58%.
To `Cc1cccc(C)c1OCCN1CCOCC1` belongs 1.56%.
Turning to `S=C1NC(c2ccccc2)=NCN1c1ccc(Br)cc1`, the inhibition is 29.2%.
For `COC(=O)CSc1nnc(NC(=O)CCc2ccccc2)s1` the value was 10.7%; for `O=C(Nc1cccc(F)c1)NC1CCCCCCC1`, 159% (active); for `COc1ccc(-c2csc3ncnc(N4CCN(S(=O)(=O)c5ccccc5C#N)CC4)c23)cc1`, -3.69%.
For `COc1ccccc1NC(=O)c1ccc2nc(N3C(=O)CCC3=O)sc2c1` the value was 36%; for `Cc1ccnc(NC(=O)C2CCN(S(=O)(=O)c3c(C)c(C)cc(C)c3C)CC2)c1`, 8.68%; for `COc1ccc([N+](=O)[O-])cc1N(CC(O)CN(CC(C)C)CC(C)C)S(=O)(=O)c1ccc(C)cc1` (centres undefined), 12.3%.
Consider `CC(=O)Nc1ccc(NC(=O)COc2ccccc2C(=O)Nc2cccc(Cl)c2Cl)cc1`, for which the inhibition is 12.3%.
For `CSCCC(NC(=O)c1ccc(Cl)cc1Cl)C(=O)NNC(=O)c1csc(N2CCOCC2)n1` (centres undefined) the value was 23.2%; for `Cc1cc(Cl)ccc1C(=O)C1CCCN(C(=O)c2nonc2C)C1` (centres undefined), -11%; for `O=c1c2cc(-c3ccccc3)sc2nc2n1N=C(c1cccs1)CS2`, 100% (active).
To `COc1ccc(OC)c(C(=O)c2ccc(C(=O)O)cc2)c1` belongs 29.1%; to `Cc1ccc(S(=O)Cc2ccc(C(=O)N3CCN(C4CCCCC4)CC3)o2)cc1` (centres undefined), -3.36%.
For `CCOC(=O)/C(C#N)=C/c1cn(CCC(=O)O)nc1-c1ccc(Br)cc1` the value was 2.95%; for `COc1ccc(S(=O)(=O)c2c[nH]c(=S)[nH]c2=O)cc1Cl`, -4.21%.
In the case of `COc1ccc(OC)c(-c2csc(NC(=O)C3=NNC(=O)CC3)n2)c1`, the inhibition was -5.75%.
To `Cc1ccc(N(C(=O)c2snc(C(N)=O)c2N)C(C(=O)NCC2CCCO2)c2c[nH]c3ccccc23)cc1` (centres undefined) belongs 23.7%; to `Cc1ccc(S(=O)(=O)N(Cc2cc3ccccc3[nH]c2=O)CC2CCCO2)cc1` (centres undefined), -2.48%; to `COc1ccc(NC(=O)CN2C(=O)COc3ccc(S(=O)(=O)N4CCOCC4)cc32)c(OC)c1`, -2.93%.
For `COC(=O)N/N=C/c1ccc(-c2ccc(Cl)c(Cl)c2)o1` the value was 59.7% (active).
As to `COc1cc(N2CCCC2)c(OC)cc1/C=C(/C#N)c1cccc(Br)c1`, the inhibition was -23.2%.
Turning to `Cc1csc(NC(=O)NC2(C(F)(F)F)Oc3ccccc3O2)n1`, the inhibition is 24.4%.
To `CC(CCc1ccc(O)cc1)NCc1ccc(Cl)cc1Cl` (centres undefined) belongs -4.82%; to `COc1ccc(-c2cc(C(=O)NC(C(=O)O)C(C)C)c(C)o2)cc1OC` (centres undefined), 46.9%; to `COCc1nnc(NC(=O)c2ccc3c(c2)OCO3)s1`, 59.3% (active).
As to `COc1cccc(C(=O)Nc2nc3ccc(S(C)(=O)=O)cc3s2)c1`, the inhibition was 92.7% (active).
For `CCOC(=O)c1ccccc1NS(=O)(=O)c1c(C)nc2sccn2c1=O` the value was -9.62%.
Turning to `CSc1ccc(NC(=O)/C=C/C(=O)O)cc1`, the inhibition was 18.3%.
For `O=C(Nc1ccncc1)Nc1ccc(F)cc1` the value was 30.2%; for `CCCc1ccc(OCC(=O)NNC(=S)NC(=O)c2ccco2)cc1`, -7.48%; for `COc1ccc(NC(=O)c2ccco2)cc1NC(=O)c1ccc(C#N)cc1F`, -2.14%.
To `Cc1occc1C(=O)Nc1nnc(C2CCCCC2)s1` belongs 60.1% (active); to `CCN(CC)CCN(C(=O)c1cc(Cl)sc1Cl)c1nc2cc3c(cc2s1)OCO3`, 6.7%.
To `O=C(Nc1ccccc1C(=O)Nc1ccncc1)c1ccc([N+](=O)[O-])cc1` belongs -5.25%; to `COc1ccc(NC(=O)CC2COc3ccccc3O2)c(OC)c1` (centres undefined), 25%; to `CCOC(CNC(=O)C1CCN(S(=O)(=O)c2ccc3nc4c(c(C(=O)O)c3c2)CC(C)CC4)CC1)OCC` (centres undefined), 16.6%.
Take `CCN(CC)CCNC(=O)Cn1cnc2sc(C)c(S(=O)(=O)N3CCOCC3)c2c1=O`: the inhibition was -2.57%.
For `Cc1ccc(C(=O)OCc2nc(N)nc(Nc3ccccc3C)n2)cc1` the value was -11.7%; for `CC(NS(=O)(=O)c1ccc(OCC(=O)N2CCCC2)cc1)c1ccccc1` (centres undefined), -8.81%; for `CC(=O)NC(CC(=O)Nc1nccs1)c1ccccc1` (centres undefined), 14.1%.
Take `O=C(NCc1ccco1)C(c1ccncc1)N(C(=O)Cn1nnc2ccccc21)c1ccccc1` (centres undefined): the inhibition is -3.36%.
Take `CC(=O)Nc1ccc(S(=O)(=O)NCC2CCC(C(=O)NCCc3ccccc3)CC2)cc1` (centres undefined): the inhibition is 3.01%.
For `O=C(CSCC(=O)Nc1cccc([N+](=O)[O-])c1)Nc1ccccc1` the value was 7.24%; for `COc1cccc(/C=N/Nc2cc(C)nc(-c3ccccc3O)n2)c1O`, 38.3% (active); for `N/C(=N\OC(=O)c1ccc2c(c1)OCO2)c1ccc(Br)cc1`, 73.3% (active).
Regarding `O=C(Nc1ccc(S(=O)(=O)Nc2ccccn2)cc1)c1ccccc1`, the inhibition is -16.3%.
For `CCN(Cc1ccncc1)C(=O)CCc1ccccc1` the value was -7.55%.
To `CCCCCc1ccc(-c2ccc(OCC)cc2)nc1` belongs 43.4% (active); to `COCCC(=O)N1CCC(Oc2ccc(C(=O)NCc3ccon3)cc2)CC1`, -10.3%; to `COc1ccc(C2CC(c3cccs3)=NN2C(=O)CSc2nnc(N)s2)cc1OC` (centres undefined), -6.81%.
To `CCC(C)(C)NC(=O)CN(C(=O)C(=O)Nc1ccc2c(c1)OCCO2)C(C)(C)CC` belongs 15.3%; to `Cc1ccc(C)c(N2CCN(C(=O)Cn3ncn4cccc4c3=O)CC2)c1`, -2.82%.
On to `O=C(NNC(=S)Nc1ccc(Br)cc1Cl)c1ccco1`, for which the inhibition is 59.2% (active).
Take `CN1CCC(=O)N([C@H](CO)Cc2ccccc2)CC1`: the inhibition was -4.98%.
Take `COc1ccc(/C=C/c2nnc(NC(=O)C(C)C)s2)cc1`: the inhibition is 42.3% (active).
To `O=C(O)CC/C(=C\c1cc2c(cc1Br)OCO2)c1nc2ccccc2s1` belongs -7.28%.
In the case of `COc1ccc(-c2nc(SCC(=O)N3CCCC3)n[nH]2)cc1`, the inhibition was 38.5%.
For `FC(F)(F)c1cccc(N/N=C/c2ccccc2)c1` the value was 33.8%.
For `Cc1nc2nc(C)c(NS(=O)(=O)c3ccc(C(C)(C)C)cc3)c(=O)n2[nH]1` the value was -4.52%; for `CCOC(=O)c1cc2c(nc1NC(=S)Nc1ccccc1)CC(C)(CC)OC2` (centres undefined), -8.83%.
For `Cc1cccc(N(C(=O)c2csnn2)C(C(=O)NCc2ccccc2)c2ccncc2)c1` (centres undefined), the inhibition is -9.04%.
For `COCCN1CCN(C(=O)c2cc(COc3ccc(F)cc3Cl)on2)CC1` the value was -23.4%; for `Cc1ccc(C(=O)N(CC(=O)NC2CCCC2)c2ccc(F)cc2)s1`, -7.38%.
For `CCNC(=O)c1cnn(-c2ccccc2)c1-c1ccccc1`, the inhibition was -0.867%.
Consider `Cc1cc(-n2nc(C)cc2C)n2ncc(-c3ccccc3)c2n1`, for which the inhibition was 63.4% (active).
To `C=CCc1ccccc1OCC(O)CN1CCN(CCO)CC1` (centres undefined) belongs -5.91%.
For `CCOC(=O)CSc1nnc(CNc2ccc(F)cc2)o1`, the inhibition is -20.4%.
To `CCN1CCN(C2CCCCC2NS(=O)(=O)c2ccc(Cl)cc2)CC1` (centres undefined) belongs -12.5%; to `CC(=O)c1ccc(S(=O)(=O)NCc2nnnn2-c2ccccc2)cc1`, -2.55%.
For `COc1ccc(C(=O)NCc2nnc(SCCOc3ccccc3)n2C)cc1` the value was -8.47%; for `Cc1cc(-c2nnc(CCC(=O)NC(c3ccccc3)c3ccccc3)o2)no1`, 35.4% (active); for `Cc1ccc(S(=O)(=O)N2CCN(C)CC2)cc1C(=O)NC1CCCCC1`, -5.78%.
`Oc1ccc(C2Nc3cccc4cccc(c34)N2)cc1`: the inhibition was -4.55%.
For `O=C(Nc1ccccc1)c1cc2ccccc2[nH]1` the value was 116% (active).
In the case of `CCCc1cc(=O)[nH]c(SCC(=O)N2C(C)CCCC2C)n1` (centres undefined), the inhibition is 1.9%.
For `Cc1ccc(S(=O)(=O)Oc2ccc(/C=N/NC(=O)c3ccncc3)cc2)cc1` the value was 9.5%; for `Cc1cccc(-n2cnc(C(=O)Nc3cccnc3)c2)n1`, 101% (active).
To `COc1ccccc1-c1nnc(SCC(=O)N2CC(C)CC(C)C2)o1` (centres undefined) belongs -7.49%; to `COc1ccc(-c2nc3ccccc3c(=O)n2CCc2ccc(O)cc2)cc1`, 40.9%; to `O=S(=O)(c1ccccc1)c1nc(-c2ccccc2)oc1NCCCN1CCOCC1`, -13.1%.
To `Cc1ccc(C)c(C(C)NC(=O)C2CCCO2)c1` (centres undefined) belongs -10.5%; to `CCCCN(C)CCNC(=O)C1CCCN(S(=O)(=O)c2cccc3nsnc23)C1` (centres undefined), -5.4%.
With `COc1ccc(C2CC(c3ccccc3)=NN2C(=O)c2ccc(Cl)c([N+](=O)[O-])c2)cc1` (centres undefined), the inhibition was -3.59%.
To `COc1ccc(CNc2nccs2)cc1` belongs -0.77%; to `O=C(CNC(=O)c1ccco1)OCC(=O)c1ccccc1`, 46.8%.
To `CC(C)(C)c1ccc(OC2=CS(=O)(=O)c3ccccc32)cc1` belongs 135% (active); to `Cc1cc(C)cc(NC(=O)N2CCCCCCC2)c1`, -6.48%; to `Fc1cc(F)c2nc(N3CCOCC3)sc2c1`, 87.4% (active).
Take `CCOC(=O)N1CCC(N2Cc3cccc(C(=O)Nc4ccc(S(=O)(=O)N(CC)CC)cc4)c3C2=O)CC1`: the inhibition is -14%.
Take `OC(COc1ccc(F)cc1Cl)CN1CCc2ccccc2C1` (centres undefined): the inhibition was 16.9%.
For `Nc1nnnn1/N=C/c1cccc(Br)c1` the value was 18.9%; for `CC(C)c1ccc(NC(=O)C2CCCN(S(=O)(=O)c3cccnc3)C2)cc1` (centres undefined), -4.38%.

As a reminder, the inhibition is the relative decrease from the control value, in per cent.
